In PubChem BioAssay (NCATS):

Biological target: Catechol O-methyltransferase (Homo sapiens) (UniProt P21964)
Assay: Confirmatory Screen for Target Class Profiling of Small Molecule Inhibitors of Methyltransferases (AID 1745852)
Conditions: MTase-Glo luminescence, SAH detection, recombinant enzyme; measured here: COMT max response; stronger effect = lower value

Chain of Catechol O-methyltransferase (Homo sapiens) (P21964 whole entry, looked up): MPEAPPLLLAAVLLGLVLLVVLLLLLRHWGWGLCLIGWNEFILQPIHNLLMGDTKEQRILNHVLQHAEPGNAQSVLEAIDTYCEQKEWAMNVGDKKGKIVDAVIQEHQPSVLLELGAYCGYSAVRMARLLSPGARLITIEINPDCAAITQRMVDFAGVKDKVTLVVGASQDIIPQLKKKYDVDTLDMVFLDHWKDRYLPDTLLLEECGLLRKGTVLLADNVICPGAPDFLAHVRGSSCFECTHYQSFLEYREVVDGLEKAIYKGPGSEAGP

| SMILES | activity [%] |
| --- | --- |
| COc1c2cc(c(O[C@@H]3O[C@H](CO)[C@@H](O)[C@H](O)[C@H]3O)c1OC)CCCCC(O)CCc1ccc(O)c-2c1 (some centres undefined) | -87.3 |
| C/C(=C\CC/C(C)=C/CC[C@]1(C)CCc2cc(O)cc(C)c2O1)CC/C=C(\C)C(=O)O | -20.5 |
| CSC(=O)OCC1=C[C@@H]2OC(=O)C3=CO[C@@H](O[C@@H]4O[C@H](CO)[C@@H](O)[C@H](O)[C@H]4O)[C@H]1[C@@H]32 | -58.6 |
| C[C@@H]1O[C@@H](OC[C@H]2O[C@@H](OCc3ccccc3)[C@H](O)[C@@H](O)[C@@H]2O)[C@H](O)[C@H](O)[C@H]1O | -64.3 |
| CC(=O)OC/C(=C/C(=O)O)CC[C@@H]1C(C)=CC(=O)[C@@H]2C(C)(C)CCC[C@@]12C | -62.3 |
| COc1cc(C2Oc3c(OC)cc(CCCO)cc3C2CO)ccc1O (centres undefined) | -80.9 |
| O=C(O)CC1(O)C(=O)Nc2ccccc21 (centres undefined) | 0 |
| COc1c(O)cc2c(c1O)C(=O)O[C@H](C)[C@H]2O | -42.1 |
| O=C(O)CCc1ccc(NCc2cccc3c2CCCN3CCOc2ccccc2)cc1F | -3.27 |
| CC1CC(=O)C2=C(O1)OC1(C)CCC3C(C)(C)C4OC4C(=O)C3(C)C1C2 (centres undefined) | -27.1 |
| CC(C)(O)C1CC=C(C(=O)OC[C@H]2O[C@@H](OC(=O)C3=CCC(C(C)(C)O)CC3)[C@H](O)[C@@H](O)[C@@H]2O)CC1 (some centres undefined) | -62.1 |
| CC1(C)CC[C@]2(C(=O)O[C@@H]3O[C@H](CO)[C@@H](O)[C@H](O)[C@H]3O)CC[C@]3(C)C(=CCC4[C@@]5(C)C[C@@H](O)[C@H](O)[C@@](C)(CO)C5[C@H](O)C[C@]43C)C2[C@@H]1O (some centres undefined) | -79.3 |
| COc1cc(C2Oc3c(OC)cc(/C=C/C(=O)OC4CC(O)(C(=O)O)CC(O)C4O)cc3C2CO)ccc1O (centres undefined) | -71.9 |
| COc1ccc(CC(NC(C)=O)C(=O)O)cc1 (centres undefined) | -71.7 |
